Screening results deposited in PubChem BioAssay by National Center for Advancing Translational Sciences (NCATS).
KDM4E inh – qHTS Assay for Inhibitors of Human Jumonji Domain Containing 2E (JMJD2E) | 230,000 tested, 1.6% active | Potency, µM (doses to about 57.1 µM), for inactives: at the highest dose activity change, negative = inhibition, usual class: inhibitors | JMJD2E catalytic domain, FDH-coupled NADH fluorescence (FDH is formaldehyde dehydrogenase) | Lysine-specific demethylase 4E (Homo sapiens), B2RXH2; active = well fitted inhibition curve with a large enough effect, not every such curve was filed as active; inconclusive = small, poorly fitted or top-dose-only effect, or another doubt; inactive = no such curve, though single readings can be large or run the other way;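 also: potency is read from the fitted curve at half-maximal effect; 0% = wells with enzyme and -100% = buffer wells without enzyme; nearly all actives have a fitted effect of over 50% in size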
TRb-SRC2 inh – qHTS for Inhibitors of the Interaction of Thyroid Hormone Receptor and Steroid Receptor Coregulator 2. Thyroid hormone receptor beta (Homo sapiens), P10828. 280,000 tested, 0.065% active. Potency, µM (highest dose often 106 µM), for inactives: at the highest dose activity change, negative = inhibition, actives largely listed as inhibitors. TRbeta-SRC2 peptide binding, fluorescence polarization; receptor liganded with 1 µM T3;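 also: potency is read from the fitted curve at half-maximal effect; plate controls were bound peptide for no effect and peptide without receptor for full effect; nearly all actives have a fitted effect of over 50% in size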
Target sequence (P10828 whole entry, looked up): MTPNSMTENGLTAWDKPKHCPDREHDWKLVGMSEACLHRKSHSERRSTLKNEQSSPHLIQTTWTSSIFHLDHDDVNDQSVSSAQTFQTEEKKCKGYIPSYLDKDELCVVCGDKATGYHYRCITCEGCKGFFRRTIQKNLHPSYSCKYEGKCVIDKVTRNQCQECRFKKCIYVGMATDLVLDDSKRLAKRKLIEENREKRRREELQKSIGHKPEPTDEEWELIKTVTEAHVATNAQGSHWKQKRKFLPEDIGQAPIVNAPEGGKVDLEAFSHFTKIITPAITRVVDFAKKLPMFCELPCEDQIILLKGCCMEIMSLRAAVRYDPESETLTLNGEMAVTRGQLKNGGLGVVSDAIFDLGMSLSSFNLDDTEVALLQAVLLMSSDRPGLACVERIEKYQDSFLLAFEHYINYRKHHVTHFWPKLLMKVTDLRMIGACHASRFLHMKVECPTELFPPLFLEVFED
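Fluorescence polarization of 20 nM Texas Red SRC2 peptide (20-aa NR interaction domain) bound to 0.6 uM human TRb ligand-binding domain, with 1 uM T3, after 5 hr at ambient temperature; inhibition seen as decreased polarization.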
FBPA coupling cs – qHTS Assay for Inhibitors of Fructose-1,6-bisphosphate Aldolase from Giardia Lamblia: Coupling assay counterscreen; coupling enzyme system counterscreen, AmpLite Red fluorescence; activity change, negative = inhibition, % at 58.2 µM, hits read low; 290,000 tested, 0.67% active; in the data active = activity change below about -30%; also: % is scaled to controls: 0 for no effect and ±100 for the full control effect
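Counterscreen lacking aldolase: glyceraldehyde-3-phosphate coupling-enzyme reagent preincubated 10 min at RT with compound (at 57.5 uM final), then substrate/coupling system with AmpLite Red added; fluorescence read at 525/598 nm after 20 min RT.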
HTT aggregate – qHTS Multiplex Assay to Identify Dual Action Probes in a Cell Model of Huntington: Aggregate Formation (GFP). PC12 HttQ103-GFP aggregates, Acumen cytometry, 40 h. Potency, µM (doses to about 46.1 µM), for inactives: at the highest dose activity change, negative = inhibition, actives largely listed as inhibitors. 220,000 tested, 1.1% active; also: potency is read from the fitted curve at half-maximal effect; % is scaled to controls: 0 for no effect and ±100 for the full control effect; nearly all actives have a fitted effect of over 60% in size
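Multiplexed with ATP-based cell death, this channel scores GFP aggregates in PC12 cells expressing inducible HTTex1-Q103-GFP. Induction used 100 nM tebufenozide; compounds were tested in concentration series.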
TexasRed fluor – Total Fluorescence Counterscreen for Inhibitors of the Interaction of Thyroid Hormone Receptor and Steroid Receptor Coregulator 2 | AID 1479, 2009 | 280,000 tested, 0.29% active | TRb/SRC2 Texas Red total fluorescence interference | Potency, µM (titrated, usually from 106 µM), for inactives: at the top dose fluorescence change, negative = quenching; active = well fitted curve in either direction with a large enough effect; inconclusive = small, poorly fitted or top-dose-only effect; also: potency is read from the fitted curve at half-maximal effect; % is scaled to controls: 0 for no effect and ±100 for the full control effect
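Human TRβ ligand-binding domain (0.6 uM) and Texas Red SRC2 peptide (20 nM) in Tris buffer with 1 uM T3 and 5% DMSO were incubated with pinned compound for 5 hr at ambient temperature. Total fluorescence was computed as S + 2P (555/632 nm).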
HTT cytoprotect – qHTS Multiplex Assay to Identify Dual Action Probes in a Cell Model of Huntington: Cytoprotection (ATP); 230,000 tested, 0.14% active; AID 1471, 2008; PC12 HTT-Q103 induced, cytoprotection, ATP luminescence, 40 h; Potency, µM (series often up to 56.4 µM), inactives show cytoprotection (ATP increase), hits mostly activators; also: potency is read from the fitted curve at half-maximal effect; % of control where 0% means no effect; nearly all actives have a fitted effect of over 45% in size
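Huntington model: PC12 line, ecdysone-inducible HTTQ103 exon1–GFP, tebufenozide 100 nM. Test articles in a dose series. Endpoint luminescence from cellular ATP.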
* = called active by the depositor; ! = a repeat was not active; [ ] = remark or other dose. Compounds with a hit are over-represented: about 2% of the library has one in this group of screens. Unless noted, calls follow the shape of the dose curve; as a rule, active = well fitted curve in the direction sought with a large enough effect; inconclusive = small, poorly fitted or top-dose-only effect, or another doubt; inactive = no such curve, though single readings can be large; an effect the other way counts as inactive or inconclusive.

`CC(C)C[C@@H](NC(=O)C1CCC(CNC(=O)[C@H](Cc2ccccc2)NC(=O)OC(C)(C)C)CC1)C(=O)O` (some centres undefined) gave FBPA coupling cs 1.
Screening COc1ccc2c(c1)c(C(=O)N/N=C/c1cccc(Br)c1)c(C)n2C returned KDM4E inh -1%, TRb-SRC2 inh -4%, FBPA coupling cs -45*, HTT aggregate -5%[9.22 µM], TexasRed fluor 4% and HTT cytoprotect -12%[10 µM].
For CCC(C)(C)C1CCC(O)CC1 (centres undefined) the results were TRb-SRC2 inh 1%[201 µM] and TexasRed fluor 1%[201 µM].
`Nc1scc2c(C(=O)N/N=C/c3ccc(Cl)cc3)nn(-c3ccccc3)c(=O)c12` gave KDM4E inh 7%, TRb-SRC2 inh -10%, FBPA coupling cs -48*, HTT aggregate 7%, TexasRed fluor -4% and HTT cytoprotect inconclusive.
`Cc1cc(C)c(NC(=O)CSc2nc3ccc(NC(=O)CSc4nnnn4-c4ccccc4)cc3s2)c(C)c1` gave KDM4E inh -12%, TRb-SRC2 inh 1%, FBPA coupling cs -2, HTT aggregate 10µM* and TexasRed fluor -4%.
`C=CCn1c(O)c(CN2CCOCC2)c(C)c(C#N)c1=O` gave KDM4E inh inconclusive, TRb-SRC2 inh 4%, FBPA coupling cs -31*, HTT aggregate 8%, TexasRed fluor 1% and HTT cytoprotect -4%[10 µM].
O=C(OCCCN1CCOCC1)c1ccc(O)c(O)c1 was read as KDM4E inh 16µM*, TRb-SRC2 inh 3%, FBPA coupling cs 1, HTT aggregate -22%[9.22 µM], TexasRed fluor 0% and HTT cytoprotect 8%[10 µM].
O=C(NNc1c2ccccc2nc2ccccc12)c1ccc(O)cc1O was read as KDM4E inh inconclusive, TRb-SRC2 inh 8%, FBPA coupling cs -1, HTT aggregate 10µM*, TexasRed fluor -29% and HTT cytoprotect -87%.
COc1cccc2c1C(=O)c1c(O)c3c(c(O)c1C2=O)C[C@@](O)(C(=O)CO)C[C@@H]3OC1CC(N)C(O)C(C)O1 (some centres undefined) was read as TRb-SRC2 inh 20µM*, HTT aggregate 2.5µM*, TexasRed fluor 32µM*[fluorescent] and HTT cytoprotect -58%.
Screening Cc1cc(-c2csc(NCc3ccccc3)n2)c(C)n1C returned KDM4E inh 28µM*, TRb-SRC2 inh -9%, FBPA coupling cs -8, HTT aggregate 10%, TexasRed fluor 5% and HTT cytoprotect -12%.
For COc1ccc(NS(=O)(=O)c2cccc(NC(=O)c3ccc(Cl)nc3)c2)cc1 the results were KDM4E inh -3%, TRb-SRC2 inh 2%, FBPA coupling cs -4, HTT aggregate 2.5µM*, TexasRed fluor -1% and HTT cytoprotect 14%[10 µM].
CC(=O)Nc1ccc2ccccc2c1 was read as KDM4E inh 2%, TRb-SRC2 inh -6%, FBPA coupling cs 0, HTT aggregate -12%, TexasRed fluor -6% and HTT cytoprotect -10%.
`O=c1c2c([N+](=O)[O-])cc([N+](=O)[O-])cc2sn1Cc1ccccc1` gave FBPA coupling cs 1.
Cc1ccc(S(=O)(=O)NNC(=O)C(=O)NNS(=O)(=O)c2ccc(C)cc2)cc1 was read as KDM4E inh 7%, TRb-SRC2 inh -2%, FBPA coupling cs 7, HTT aggregate 8%, TexasRed fluor -2% and HTT cytoprotect -14%.
For CCCN1CCC(=O)N(CCSc2ccc(Br)cc2)CC1 the results were TRb-SRC2 inh -14%, FBPA coupling cs 0 and TexasRed fluor -2%.
Screening COCCCNC(=S)Nc1cccc2ncccc12 returned KDM4E inh -10%, TRb-SRC2 inh -2%, FBPA coupling cs -33*, HTT aggregate -25%, TexasRed fluor 2% and HTT cytoprotect -2%.
COc1cccc2c1C(=O)c1c(O)c3c(c(O)c1C2=O)C[C@@](O)(C(=O)CO)C[C@@H]3O[C@@H]1C[C@H](N)[C@H](O)[C@H](C)O1 was read as KDM4E inh 22µM*, TRb-SRC2 inh 25µM*, FBPA coupling cs -15, TexasRed fluor 45µM*[fluorescent] and HTT cytoprotect -67%.
Screening Cc1cccc(NC(=O)c2ccccc2O)c1C returned KDM4E inh -4%, TRb-SRC2 inh 5%, FBPA coupling cs -32*, HTT aggregate inconclusive, TexasRed fluor -1% and HTT cytoprotect -16%[10 µM].
Screening O=C(COc1ccccc1)NC1C(=O)N2C(C(=O)O)=C(Cl)CSC12 (centres undefined) returned FBPA coupling cs 0.
For CCc1ccccc1NC(=O)CSc1nc2c(c(=O)[nH]1)CN(Cc1ccccc1OC)CC2 the results were TRb-SRC2 inh 3% and TexasRed fluor -1%.
`COc1cccc(CNC(=O)C2CCN(c3nnc(-n4c(C)ccc4C)s3)CC2)c1` gave TRb-SRC2 inh 10% and TexasRed fluor -1%.
Screening N#C/C(=C\c1ccc(O)c(O)c1)C(=O)OCCc1cccs1 returned KDM4E inh 22µM*, TRb-SRC2 inh 7%, FBPA coupling cs 2, TexasRed fluor -4% and HTT cytoprotect -16%.
O=C(N/N=C/c1ccccc1OC(=O)c1ccc2c(c1)OCO2)c1cccc(F)c1 was read as KDM4E inh 1%, TRb-SRC2 inh 4%, FBPA coupling cs -1, HTT aggregate 2.5µM*, TexasRed fluor 0% and HTT cytoprotect -88%[10 µM].
Cc1ccc(O)c(CO)n1 was read as KDM4E inh inconclusive, TRb-SRC2 inh -1%, FBPA coupling cs 3, HTT aggregate 17%[9.22 µM], TexasRed fluor -2% and HTT cytoprotect 28%[10 µM].
For CCN(CC)S(=O)(=O)c1ccc(Oc2cccc(C(C)=O)c2)nc1 the results were KDM4E inh 13%, TRb-SRC2 inh 8%, FBPA coupling cs 0, HTT aggregate 5.6µM*, TexasRed fluor -2% and HTT cytoprotect 7%.
Cc1ccc(-n2c(=O)c3oc4ccccc4c3n(Cc3cccc(F)c3)c2=O)cc1C was read as TRb-SRC2 inh 9% and TexasRed fluor -3%.
